# Rows were chosen to be rich in hits. Some 1.4% of all compounds tested hit in one or more screens of this group.
# V-ATPase pH – regulators of yeast V-ATPase proton pumping, primary screen, pHLuorin cytosolic pH fluorescence | S. cerevisiae | response, % at 10 µM | 350,000 tested, 0.37% active | AID 504577, 2011; in the data active = response mostly above about 7.3%, no sharp cut-off; inactive = mostly below about 5.4%; also: actives read high
# MIN6 prolif-1 – inducers of MIN6 beta-cell proliferation, primary screen, ATP luminescence, uHTS | MIN6 cells proliferation, ATPlite luminescence, 48 h; cells starved in 0.2% serum; 100% = growth in 10% serum | proliferation, % at 10 µM | 330,000 tested, 0.29% active | AID 2380, 2010;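 active = compounds whose signal lies at least 3.5 SD above the mean of all wells on their plate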;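 also: 0% = DMSO-treated cells in low-serum medium and 100% = 10% serum control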
# HSV augment – enhancers of HSV replication in host cells, fold increase, host cell viability | HSV replication augmentation in cells | maximum fold increase | 220,000 tested, 0.005% active | AID 1956, 2009; in the data active = maximum fold increase above about 1.5; tested in PC3 cells
# H9c2 protect – cardioprotection against H2O2-induced cell death, primary screen, uHTS, H9c2 cells, ATPLite luminescence; 360,000 tested, 0.63% active; AID 588492, 2011; H9c2 cardiomyocytes, H2O2 injury protection, 2 h; protection from H2O2 cell death, % at 20 µM;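 active = compounds giving at least 50% protection of heart cells from peroxide-induced death in the single-dose screen, raw or plate-pattern-corrected value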;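 also: 0% = DMSO wells with peroxide and 100% = DMSO wells without peroxide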
# p-CIP stab down – p/CIP-EGFP fusion destabilizers, primary screen, fluorescence, F442A cells | Q05BA5 | 16 h | decrease of EGFP signal, % at 10 µM | 290,000 tested, 0.01% active | AID 1984, 2009;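 active = EGFP signal decrease of at least 30% at 10 µM or well 3 SD below plate mean, unless failing retest; inactive = the rest, including hits failing retest or dose response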
# CR mimetic SO – reduction of superoxide in aged yeast, primary screen, HTS; AID 2690, 2010; S. cerevisiae aged cells, superoxide DHE fluorescence; stronger effect = lower value; 330,000 tested, 0.18% active; superoxide response (% of plate mean), % at 10 µM;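 active = superoxide response under a set limit, about three screen SD below normal, cut at about 65% in these data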;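 also: yeast aged for seven days with compound at 30 °C before DHE staining; 100% = average MFI of all compound-treated wells on the plate with controls excluded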
# MIN6 prolif-2 – inducers of beta-cell proliferation in MIN6, confirmation, MIN6 cells, mouse; shares compounds with MIN6 prolif-1; ATPlite luminescence, 48 h; cells kept in 0.2% serum; scaled between 0.2% and 10% serum; proliferation increase, % at 50 µM; 920 tested, under 10 active;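 active = proliferation increase above 40% at any of the four tested concentrations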
# The depositor's hits bear a star; i = inactive; x = not tested or not shown.
SMILES,V-ATPase pH,MIN6 prolif-1,HSV augment,H9c2 protect,p-CIP stab down,CR mimetic SO,MIN6 prolif-2
O=C(O)c1ccc(Cl)c(S(=O)(=O)NCC2CCCO2)c1 (configuration not stated),0.3,7.3*,i,-0.7,-7.4,100.9,1.4
COc1ccc(CNC(=O)CN(C(=O)CCC(=O)Nc2ccccn2)c2cccc(C)c2C)cc1,2.7,-2.0,x,9.0,-8.0,94.4,x
O=C(CN(Cc1ccccc1Cl)C(=O)c1csnn1)NCCc1ccccc1,-4.4,6.0*,x,-2.4,-7.4,110.8,-3.7
Cc1nc(SCC(=O)O)c2oc3ccccc3c2n1,-1.4,-3.0,i,1.4,2.1,106.8,x
CC1CCN(CC(=O)Nc2nc(-c3ccccc3)cs2)CC1,-1.3,6.2*,x,6.7,-5.9,104.0,-6.2
N/N=C/C(=N\Nc1ccc(Cl)cc1)C(=O)c1ccncc1,-2.9,9.8*,i,7.1,-4.3,96.5,0.5
COc1ccccc1CCN1CCCC(CN(C)CC(C)(C)CO)C1 (configuration not stated),5.7,0.1,x,-0.6,-6.2,97.1,x
Cn1c(=O)c2cn(-c3ccccc3)cc2n(C)c1=O,-5.3,5.4*,i,-5.8,-8.6,102.1,1.0
COC(=O)c1cc(-c2ccc3c(c2)OCO3)nc2ccccc12,-1.2,3.2,i,8.4,8.9,101.3,x
CCOc1cc(/C=N/n2cnnc2)ccc1OCC(=O)Nc1ccccc1OC,-0.7,8.0*,i,29.0,4.9,90.2,2.0
Fc1ccc(OCc2nn[nH]n2)c(F)c1,-4.5,7.1*,x,3.7,1.7,93.5,0.5
CCOC(=O)c1c(C)nc2sc3c(c2c1-c1ccc(OC)cc1)NC(c1ccccc1)NC3=O (configuration not stated),3.1,9.2*,i,26.4,-24.5,100.0,7.7
Cc1ccccc1C(C)NS(=O)(=O)c1ccc2c(c1)OCCO2 (configuration not stated),-0.6,2.6,x,-1.6,x,110.5,x
O=[N+]([O-])c1ccc(-n2nnnc2CN2CCCCC2)cc1,1.3,9.3*,i,7.8,-1.8,99.5,5.5
CCC(C)N(C(=O)CSc1ncnc2sccc12)C1CCS(=O)(=O)C1 (configuration not stated),1.3,14.1*,x,2.7,x,72.5,4.3
CCC(NC(C)C)C(O)c1ccc(O)c2[nH]c(=O)ccc12 (configuration not stated),1.4,19.0*,i,11.3,-2.7,97.0,-0.4
Cc1ccccc1NS(=O)(=O)c1ccc(C(=O)NCC(c2ccco2)N(C)C)cc1 (configuration not stated),0.8,11.5*,x,-2.7,x,85.5,-3.4
COCCNc1nc(Oc2cccc3ccccc23)c2sccc2n1,x,x,x,-4.9,x,x,x
CC/C(=N\NC(=O)c1ccc(-c2ccccc2)cc1)C12CC3CC(CC(C3)C1)C2,-3.6,0.0,i,13.5,3.3,94.2,x
O=C/C(=C\Nc1ccccn1)c1nc2ccccc2o1,-3.1,-3.5,i,38.4,-21.7,109.3,x
CNC(=O)CC1C(=O)N(c2ccc(Cl)cc2)C(=S)N1NC(=O)c1cccc(F)c1 (configuration not stated),-2.0,9.8*,x,-0.8,-8.4,116.3,-6.4
O=C(Oc1ccc[nH]c1=O)c1ccccc1,0.1,x,x,6.0,x,x,x
Nc1ncn(C2O[C@H](CO)[C@@H](O)[C@H]2O)c(=O)n1 (some centres not stated),x,-5.3,x,x,x,98.6,x
COCCNC(=O)C1CCCN(C(=O)c2cc(-c3cccs3)oc2C)CC1 (configuration not stated),x,x,x,-0.8,x,x,x
Cc1nc(-c2ccccc2)sc1C1(C)CC(c2cccc([N+](=O)[O-])c2)=NO1 (configuration not stated),-6.6,-1.9,i,-2.3,4.8,103.0,x
SMILES,V-ATPase pH,MIN6 prolif-1,HSV augment,H9c2 protect,p-CIP stab down,CR mimetic SO,MIN6 prolif-2
CCOC(=O)C1CCCN(C2CC(=O)N(c3ccc(N4C(=O)CC(N5CCCC(C(=O)OCC)C5)C4=O)cc3)C2=O)C1 (configuration not stated),0.8,9.5*,i,4.2,-1.3,75.1,-0.9
CCCCNC(=O)C1(C)CCN1C(=O)c1ccc2sccc2c1 (configuration not stated),x,x,x,-2.5,x,x,x
O=C(NCc1ccc2c(c1)OCO2)c1ccc2snnc2c1,-2.4,8.2*,i,2.4,1.9,97.8,-0.1
COc1ccccc1CCN1CCCC(CN(C)Cc2ccc(OCCO)cc2)C1 (configuration not stated),1.8,5.8*,x,0.8,-6.8,85.5,-6.1
CCN1CN(CCc2ccccc2)CNC1=S,-0.8,9.3*,i,-2.8,1.7,114.3,-2.7
CCOc1ccc(-c2nnc3ccc(SCC(=O)N4CCCCC4)nn23)cc1,-2.1,12.3*,i,11.9,-2.8,95.6,4.6
CCOc1cccc(/C=C/c2ccc3cccc(O)c3n2)c1O,-3.3,-4.9,x,49.7,-3.2,120.7,x
Cc1ccccc1CC1SC(N)=NC1=O (configuration not stated),-2.4,2.7,x,5.2,-9.1,90.3,x
COc1cc(CNC(=O)c2ccc3c(c2)S(=O)(=O)c2ccccc2C3=O)cc(OC)c1,-0.2,14.6*,i,10.0,x,90.2,3.2
Cc1ccc(SCC(=O)N2N=CCC2c2ccccc2)cc1 (configuration not stated),0.2,2.2,i,-2.7,-1.0,102.0,x
O=C(CNC(=O)C1COc2ccccc2O1)N/N=C\c1cccc(O)c1 (configuration not stated),-2.6,-0.2,x,-2.2,-1.9,103.2,x
COc1cccc(Cn2c(=O)c3[nH]cnc3n(-c3ccccc3C)c2=O)c1,-4.2,13.7*,i,2.6,-1.0,94.3,2.1
O=C(Cc1cccs1)N1CCN(S(=O)(=O)c2ccccc2)CC1,-4.4,7.2*,i,9.6,-4.1,93.7,-1.6
NC(=O)c1ccc(Nc2nc(C(N)COCc3ccccc3)cs2)cc1 (configuration not stated),x,x,x,0.5,x,x,x
CC(=O)N1N=C(c2cccc(Br)c2)OC12CCCC2,1.2,-2.7,i,-17.3,0.2,92.3,x

# Screening results deposited in PubChem by several laboratories.
